From PubChem BioAssay (EPA / NIEHS) come the findings set out here.

By AC50 is commonly meant the concentration at which the activity in the assay is half-maximal.

Activity calls are given as the source filed them. The calls were made as follows: active = hit-call score of the fitted dose curve at least 0.9, where 1 is the maximum; inactive = score below 0.9.

Read-out in experiment [1]: TIMP metallopeptidase inhibitor 1 (TIMP1), TIMP1 (gene 7076)
The experiment is described as follows: BSK_hDFCGF_TIMP1: BioMAP Diversity Plus: hDFCGF Assay for TIMP metallopeptidase inhibitor 1 (TIMP1) Biomarker Activity (AID 2283062). Conditions: primary human foreskin fibroblasts; actives raise or lower the signal. The gist of the method: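 Bidirectional curve fitting against DMSO baseline yielded this endpoint, based on ELISA detection of TIMP-1 in primary human foreskin fibroblasts exposed to compound for 24 h.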

Read-out in experiment [2]: Matrix Metallopeptidase 1 (MMP1), MMP1 (gene 4312)
The experiment is described as follows: BSK_hDFCGF_MMP1: BioMAP Diversity Plus: hDFCGF Assay for Matrix Metallopeptidase 1 (MMP1) Biomarker Activity (AID 2283064). The settings on record: primary human foreskin fibroblasts; actives raise or lower the signal. In short, it runs like this: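 ELISA read-out of MMP1 from human foreskin fibroblasts (primary skin cells), 24 h post-dose. Gain or loss of signal was fitted bidirectionally versus DMSO negative control; cytotoxicity was checked by SRB in parallel cultures.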

Read-out in experiment [3]: Vascular cell adhesion molecule 1 (VCAM1), VCAM1 (gene 7412)
The experiment is described as follows: BSK_hDFCGF_VCAM1: BioMAP Diversity Plus: hDFCGF Assay for Vascular cell adhesion molecule 1 (VCAM1) Biomarker Activity (AID 2283065).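 As to AC50: VCAM-1 protein level quantified by ELISA after 24 h chemical exposure.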 Conditions: primary human foreskin fibroblasts; actives raise or lower the signal. In short, it runs like this: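 Measured after 24 h chemical treatment of primary human skin fibroblasts, VCAM-1 was detected by ELISA and concentration-response analysed in both directions versus DMSO vehicle.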

Read-out in experiment [4]: Plasminogen activator inhibitor-1 (PAI1), SERPINE1 (gene 5054)
The experiment is described as follows: BSK_hDFCGF_PAI1: BioMAP Diversity Plus: hDFCGF Assay for Plasminogen activator inhibitor-1 (PAI1) Biomarker Activity (AID 2283066). Conditions: primary human foreskin fibroblasts; actives raise or lower the signal. In short, it runs like this: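 PAI-1 levels in human dermal foreskin fibroblasts were quantified by ELISA 24 h after dosing, with gain or loss analysed against DMSO. Overt cytotoxicity was checked by sulforhodamine B total-protein staining in parallel cultures.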

Read-out in experiment [5]: Intercellular Adhesion Molecule 1 (ICAM1), ICAM1 (gene 3383)
The experiment is described as follows: BSK_KF3CT_ICAM1: BioMAP Diversity Plus: KF3CT Assay for Intercellular Adhesion Molecule 1 (ICAM1) Biomarker Activity (AID 2283067). The settings on record: primary human keratinocytes with fibroblasts; actives raise or lower the signal. The gist of the method: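 Bidirectional curve fitting against a DMSO baseline was applied to ICAM-1 ELISA signal from primary human skin co-cultures harvested 24 h after treatment, with SRB staining of parallel wells for overt cytotoxicity.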

Read-out in experiment [6]: Interferon-gamma inducible Protein 10 (IP10), CXCL10 (gene 3627)
Kind of experiment: BSK_KF3CT_IP10: BioMAP Diversity Plus: KF3CT Assay for Interferon-gamma inducible Protein 10 (IP10) Biomarker Activity (AID 2283068). The settings on record: primary human keratinocytes with fibroblasts; actives raise or lower the signal. The gist of the method:
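In a primary skin co-culture of keratinocytes and fibroblasts, IP-10 is quantified by ELISA at 24 h after dosing. SRB staining of parallel wells monitors overt toxicity. Curves are fitted both directions against DMSO.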

Read-out in experiment [7]: Interleukin-1 alpha (IL1a), IL1A (gene 3552)
The experiment is described as follows: BSK_KF3CT_IL1a: BioMAP Diversity Plus: KF3CT Assay for Interleukin-1 alpha (IL1a) Biomarker Activity (AID 2283070). Conditions: primary human keratinocytes with fibroblasts; actives raise or lower the signal. In short, it runs like this: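 Primary skin co-culture (keratinocytes, foreskin fibroblasts), 24 h exposure; ELISA for IL-1a; bidirectional curve fit vs DMSO.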

Read-out in experiment [8]: Transforming growth factor beta 1 (TGFb1), TGFB1 (gene 7040)
The experiment is described as follows: BSK_KF3CT_TGFb1: BioMAP Diversity Plus: KF3CT Assay for Transforming growth factor beta 1 (TGFb1) Biomarker Activity (AID 2283072). Conditions: primary human keratinocytes with fibroblasts; actives raise or lower the signal. The gist of the method:
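ELISA quantifies TGF-b1 at 24 h post-dose in a primary human skin co-culture of keratinocytes and fibroblasts, with gain or loss judged against DMSO. Parallel SRB total-protein staining flags overt cytotoxicity.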

Read-out in experiment [9]: C-C motif chemokine 2 (Homo sapiens) (UniProt P13500)
The experiment is described as follows: BSK_KF3CT_MCP1: BioMAP Diversity Plus: KF3CT Assay for Monocyte Chemoattractant Protein 1 (MCP1/CCL2) Biomarker Activity (AID 2283073). The settings on record: primary human keratinocytes with fibroblasts; actives raise or lower the signal. In short, it runs like this: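 Biomarker MCP-1 is measured by ELISA in primary human keratinocytes co-cultured with foreskin fibroblasts, 24 h after chemical treatment; DMSO serves as the negative control and activity baseline.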

Read-out in experiment [10]: Matrix Metallopeptidase 9 (MMP9), MMP9 (gene 4318)
Kind of experiment: BSK_KF3CT_MMP9: BioMAP Diversity Plus: KF3CT Assay for Matrix Metallopeptidase 9 (MMP9) Biomarker Activity (AID 2283074).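 As to AC50: MMP9 protein level quantified by ELISA in the co-culture.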 Conditions: primary human keratinocytes with fibroblasts; actives raise or lower the signal. In short, it runs like this: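 ELISA read-out of MMP-9 at 24 h post-dosing in a co-culture of human skin keratinocytes and foreskin fibroblasts. Gain or loss of signal was fitted in both directions against DMSO.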

Read-out in experiment [11]: urokinase plasminogen activator (uPA), PLAU (gene 5328)
The experiment is described as follows: BSK_KF3CT_uPA: BioMAP Diversity Plus: KF3CT Assay for urokinase plasminogen activator (uPA) Biomarker Activity (AID 2283075). The settings on record: primary human keratinocytes with fibroblasts; actives raise or lower the signal. In short, it runs like this:
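Skin co-culture (keratinocytes + foreskin fibroblasts), human primary; 24 h post-dose; uPA by ELISA; gain/loss fit vs DMSO baseline.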

Read-out in the next experiment: CD40, CD40 (gene 958)
The experiment is described as follows: BSK_LPS_CD40: BioMAP Diversity Plus: LPS Assay for CD40 Biomarker Activity (AID 2283076). The settings on record: primary human HUVEC with PBMC; actives raise or lower the signal. In short, it runs like this:
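Using a multiplexed primary human co-culture (umbilical vein endothelium plus PBMC), CD40 was read by ELISA 24 h after dosing, with cytotoxicity tracked by sulforhodamine B staining of parallel cultures and activity fitted bidirectionally versus DMSO.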

Read-out in experiment [12]: E-selectin (Homo sapiens) (UniProt P16581)
Kind of experiment: BSK_LPS_Eselectin: BioMAP Diversity Plus: LPS Assay for Eselectin Biomarker Activity (AID 2283077). The settings on record: primary human HUVEC with PBMC; actives raise or lower the signal. The gist of the method: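 Dose chemical onto LPS-driven HUVEC/PBMC co-culture; after 24 h, run ELISA for E-selectin; fit up- and down-going responses relative to DMSO control.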

Read-out in experiment [13]: Interleukin-8 (IL8), CXCL8 (gene 3576)
The experiment is described as follows: BSK_LPS_IL8: BioMAP Diversity Plus: LPS Assay for Interleukin-8 (IL8) Biomarker Activity (AID 2283078). Conditions: primary human HUVEC with PBMC; actives raise or lower the signal. In short, it runs like this: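 In this LPS system, chemical-treated human umbilical vein endothelium/PBMC co-cultures were harvested at 24 h for IL-8 ELISA.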

The nature of experiment [14]: BSK_LPS_SRB: Viability Assessment in the BioMAP Diversity Plus: LPS Assay (AID 2283079).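 Also: total protein by sulforhodamine B absorbance as a cytotoxicity measure; measured one day after compound addition.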 Conditions: primary human HUVEC with PBMC. The gist of the method: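 Cytotoxicity endpoint in human endothelial–PBMC co-culture: 24 h exposure, then SRB (0.1%) staining, 560 nm read.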
Read-out in experiment [15]: Interleukin-1 alpha (IL1a), IL1A (gene 3552)
Kind of experiment: BSK_LPS_IL1a: BioMAP Diversity Plus: LPS Assay for Interleukin-1 alpha (IL1a) Biomarker Activity (AID 2283080). The settings on record: primary human HUVEC with PBMC; actives raise or lower the signal. In short, it runs like this: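 Primary human HUVEC and PBMC co-culture stimulated with LPS is dosed and harvested at 24 h. Both increases and decreases in ELISA-measured IL-1a are scored relative to DMSO.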

Read-out in experiment [16]: Monocyte Chemoattractant Protein-1 (MCP1), CCL2 (gene 6347)
The experiment is described as follows: BSK_LPS_MCP1: BioMAP Diversity Plus: LPS Assay for Monocyte Chemoattractant Protein-1 (MCP1) Biomarker Activity (AID 2283081).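 As to AC50: secreted MCP-1 protein quantified by ELISA in culture supernatant.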 The settings on record: primary human HUVEC with PBMC; actives raise or lower the signal. In short, it runs like this: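 Values derive from bidirectional fitting against DMSO of ELISA-measured MCP-1 in a human primary endothelial and mononuclear cell co-culture, 24 h after chemical addition under LPS activation.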

Experiment [17] in a line: BSK_KF3CT_SRB: Viability Assessment in the BioMAP Diversity Plus: KF3CT Assay (AID 2283069).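 Also: read 24 h after compound addition.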 Conditions: primary human keratinocytes with fibroblasts. The gist of the method:
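SRB read-out at 560 nm (0.1% stain, TCA-fixed cells) gauges overt cytotoxicity in a human skin keratinocyte–fibroblast co-culture 24 h post-dosing. Signal change was fitted bidirectionally relative to DMSO control.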

Read-out in experiment [18]: TIMP metallopeptidase inhibitor 2 (TIMP2), TIMP2 (gene 7077)
The experiment is described as follows: BSK_KF3CT_TIMP2: BioMAP Diversity Plus: KF3CT Assay for TIMP metallopeptidase inhibitor 2 (TIMP2) Biomarker Activity (AID 2283071). Conditions: primary human keratinocytes with fibroblasts; actives raise or lower the signal. The gist of the method: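 TIMP-2 measured by ELISA at 24 h in human keratinocyte/fibroblast primary co-cultures exposed to chemicals. Both increases and decreases were fitted against DMSO. Parallel cultures were stained with SRB for total protein as an overt-cytotoxicity check.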

Chain of E-selectin (Homo sapiens) (P16581 whole entry, looked up): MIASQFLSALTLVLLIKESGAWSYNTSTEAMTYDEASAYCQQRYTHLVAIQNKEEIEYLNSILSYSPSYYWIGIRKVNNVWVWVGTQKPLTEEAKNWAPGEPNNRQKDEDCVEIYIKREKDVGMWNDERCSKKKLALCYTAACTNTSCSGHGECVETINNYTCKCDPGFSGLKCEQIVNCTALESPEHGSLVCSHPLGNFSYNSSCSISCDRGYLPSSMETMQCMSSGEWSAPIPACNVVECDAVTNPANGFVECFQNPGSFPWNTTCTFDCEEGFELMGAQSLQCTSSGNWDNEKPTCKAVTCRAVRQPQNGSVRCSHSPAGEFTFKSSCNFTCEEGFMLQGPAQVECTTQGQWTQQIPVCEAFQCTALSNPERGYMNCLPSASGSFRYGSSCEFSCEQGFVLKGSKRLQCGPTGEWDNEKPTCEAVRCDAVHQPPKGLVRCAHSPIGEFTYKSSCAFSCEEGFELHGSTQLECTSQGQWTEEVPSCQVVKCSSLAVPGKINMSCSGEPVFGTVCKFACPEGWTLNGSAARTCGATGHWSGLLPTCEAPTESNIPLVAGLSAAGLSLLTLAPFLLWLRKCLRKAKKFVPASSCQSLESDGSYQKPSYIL

As to `O=C1CCCCC1`, the result in [1], in experiment [2], in experiment [3], in experiment [4], in experiment [5] and in experiment [6] was inactive. Also, the outcome in experiment [7] is “inactive”; in experiment [8], “inactive”; in experiment [9], “inactive”; in experiment [10], “inactive”; in experiment [11] it was “inactive”; with CD40, CD40 (gene 958), “inactive”. Moreover, the outcome in [12], in [13], in [14], in experiment [15] and in [16] was inactive.
Turning to `Oc1ccc(O)cc1`, the concentration at half-maximal activity (AC50) in experiment [1] is 13.4 µM (active); in [3], 13.5 µM (active); in [4], 14.7 µM (active); in [5] it was 6.66 µM (active); in experiment [6], 20 µM (active); in experiment [10] it was 20 µM (active). For the same compound, the AC50 in experiment [12] was 26.2 µM (active); in [13] it was 30.7 µM (active); in experiment [15], 8.51 µM (active); in experiment [16] it was 25.8 µM (active). The outcome is “inactive” in [7]; “inactive” in experiment [8]; “inactive” in [9]; “inactive” in [11]; “inactive” with CD40, CD40 (gene 958).
With `O=C(O)c1cccnc1`, the outcome in experiment [1], in experiment [3], in experiment [4], in experiment [5], in [6] and in experiment [17] was inactive. Also, the outcome in [7], in [18], in experiment [8], in experiment [9], in [10] and in experiment [11] was inactive. The outcome was “inactive” with CD40, CD40 (gene 958); “inactive” in [12]; “inactive” in experiment [14]; “inactive” in experiment [15]; “inactive” in experiment [16].
As to `CC(C)NCC(O)c1ccc(O)c(O)c1` (stereo not given), the result in [1], in experiment [3], in experiment [4], in [5], in experiment [6] and in experiment [17] was inactive. The outcome in experiment [7] is “inactive”; in experiment [8], “inactive”; in experiment [9], “inactive”; in experiment [10], “inactive”; in experiment [11], “inactive”; in the experiment with CD40, CD40 (gene 958), “inactive”. Besides, the outcome in experiment [12], in [13], in experiment [15] and in [16] was inactive.
